Data from paper PMC4336329 (PLoS ONE, 2015).
Hit rate of the full screen: of about 310,000 compounds, about 2,200 (0.71%) showed an effect of 50% or more. The effect is printed as a negative number. Shown is part of a subset that was picked to be rich in strong results.

molecular target: human ether-à-go-go-related gene (hERG) potassium channel (human, UniProt Q12809); experiment: primary screen, population patch clamp on CHO cells stably expressing hERG; higher = less effect of the substance
Sequence (Q12809 whole entry, looked up): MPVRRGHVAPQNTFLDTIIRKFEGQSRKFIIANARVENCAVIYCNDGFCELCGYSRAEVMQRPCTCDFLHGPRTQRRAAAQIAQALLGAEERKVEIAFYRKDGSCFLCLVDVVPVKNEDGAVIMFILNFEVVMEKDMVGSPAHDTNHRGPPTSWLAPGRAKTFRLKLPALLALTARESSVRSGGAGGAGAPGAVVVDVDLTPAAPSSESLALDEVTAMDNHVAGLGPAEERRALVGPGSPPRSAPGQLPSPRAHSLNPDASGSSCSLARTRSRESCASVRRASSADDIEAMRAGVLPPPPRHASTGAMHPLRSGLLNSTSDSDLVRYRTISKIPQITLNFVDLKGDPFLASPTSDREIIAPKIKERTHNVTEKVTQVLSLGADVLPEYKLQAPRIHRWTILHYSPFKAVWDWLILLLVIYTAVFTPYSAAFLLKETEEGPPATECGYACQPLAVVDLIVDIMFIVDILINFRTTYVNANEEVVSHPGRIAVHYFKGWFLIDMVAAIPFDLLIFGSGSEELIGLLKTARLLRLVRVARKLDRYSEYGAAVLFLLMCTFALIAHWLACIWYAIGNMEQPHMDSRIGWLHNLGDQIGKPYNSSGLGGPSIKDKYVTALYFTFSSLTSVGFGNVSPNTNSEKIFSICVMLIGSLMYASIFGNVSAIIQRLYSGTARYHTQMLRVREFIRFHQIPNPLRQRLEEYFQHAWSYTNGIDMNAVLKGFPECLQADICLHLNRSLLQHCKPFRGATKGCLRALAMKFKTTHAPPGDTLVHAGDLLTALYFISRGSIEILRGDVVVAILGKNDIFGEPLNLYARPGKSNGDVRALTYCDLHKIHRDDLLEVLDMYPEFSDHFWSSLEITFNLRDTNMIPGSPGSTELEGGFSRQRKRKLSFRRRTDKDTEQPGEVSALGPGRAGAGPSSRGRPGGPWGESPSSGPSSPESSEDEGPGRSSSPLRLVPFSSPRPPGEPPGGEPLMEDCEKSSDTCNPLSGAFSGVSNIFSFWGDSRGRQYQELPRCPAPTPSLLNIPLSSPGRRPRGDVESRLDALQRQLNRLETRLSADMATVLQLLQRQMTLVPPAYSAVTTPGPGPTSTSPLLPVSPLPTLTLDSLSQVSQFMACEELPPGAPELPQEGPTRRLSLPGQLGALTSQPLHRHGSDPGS

Row | Structure (SMILES) | hERG current change (%, negative = inhibition) at 1uM
1 | O=C(CCc1nnc2n(CCc3ccccc3)c(=O)c3ccccc3n12)NCCCN1CCCCC1 | -9.25%
2 | Br.CC(C)(C)C(=O)CN1C2=NCCCN2c2ccccc21 | -46.9%
3 | COc1cccc(NC(=O)Nc2cccc(C(=O)O)c2)c1 | 16.4%
4 | CN1CCN(CCc2nc3cc(NC(=O)COc4ccccc4)ccc3n2C)CC1 | -13.2%
5 | CCOc1ccc(NC(=O)CN(C)C(=O)c2c(C)noc2C)cc1OCC | 9.87%
6 | CN(C)c1ccc(/C=N/NC(=O)C(O)(c2ccccc2)c2ccccc2)o1 | -5.86%
7 | COCc1cc(=O)[nH]c(Nc2nc(C)c3cc(OC)ccc3n2)n1 | 10%
8 | CC(c1ccncn1)N(C)C(=O)c1ccc2oc(Cc3ccccc3)nc2c1 (centres unmarked) | 9.8%
9 | COc1ccc(S(=O)(=O)Nc2ccc(NC(C)=O)cc2)cc1Cl | 10.3%
10 | CC(=O)c1ccc(N2CCN(C(=O)COc3ccc(F)cc3)CC2)c(F)c1 | -62.7%
11 | COC(=O)c1ccc(CSc2nnc(Nc3cccc(OC)c3)s2)o1 | 10.7%
12 | COC(=O)c1ccsc1NC(=O)CN1CCN(Cc2ccc3c(c2)OCO3)CC1 | -59.7%
13 | COc1ccc(-c2ccc(S(=O)(=O)n3nc(OC(=O)c4cccs4)cc3N)cc2)cc1 | 8.64%
14 | CCCCCOc1ccc(CSC2=NCCN2)cc1[N+](=O)[O-] | -60%
15 | Cc1cccc(OCC(=O)N2CCOCC2)c1 | 17.1%
16 | CC1CCCC(C)N1c1nnc(N)s1 (centres unmarked) | 10.6%
17 | O=C(N/C(=C\c1cccc([N+](=O)[O-])c1)C(=O)N1CCOCC1)c1cccc(Br)c1 | 7.37%
18 | Cc1ccc(C2=NN(CC(=O)O)C(=O)CC2)cc1 | -9.99%
19 | O=C(CSCc1ccccc1)N/N=C/c1cc2c(cc1Br)OCO2 | 8.61%
20 | CCOC(=O)C1(CC2CCCCO2)CCN(Cc2cc(F)ccc2-n2cccn2)CC1 (centres unmarked) | -14.9%
21 | COCCNC(=O)c1cccc(OC2CCN(Cc3ccc(C(=O)OC)cc3)CC2)c1 | 6.44%
22 | CC1CN(C)C(C)CC1OC(=O)C(c1ccccc1)c1ccccc1 (centres unmarked) | -68.3%
23 | CCN1CCN(C(c2ccc(OC)cc2)c2nnnn2Cc2ccc3c(c2)OCO3)CC1.Cl (centres unmarked) | -17.4%
24 | COCc1cc(Sc2ccc(OC)cc2)nc(-c2ccccc2)n1 | 16.2%
25 | N#Cc1ccc(OCC(=O)N2CCN(S(=O)(=O)c3ccc(Cl)s3)CC2)cc1 | -22.7%
26 | COc1ccc(CCn2c(=N)c(C(=O)NCc3ccco3)cc3c(=O)n4cccc(C)c4nc32)cc1 | -76.6%
27 | N=c1c(C(=O)NC2CCCCC2)cc2c(=O)n3ccccc3nc2n1Cc1ccccc1 | -10.1%

Row | Structure (SMILES) | hERG current change (%, negative = inhibition) at 1uM
28 | CCOc1cccc(CN2CCN(CCCc3ccccc3)C(CCO)C2)c1O (centres unmarked) | -54.7%
29 | CCOC(=O)/C(C#N)=C/C=C1\C=Cc2ccccc2N1CC | 14.8%
30 | Cc1[nH]c(-c2ccc(F)cc2)cc1C(=O)N1CCN(c2ccccc2)CC1 | -29%
31 | CCn1nc(C(=O)NNC(=O)c2ccccc2OCc2c(C)noc2C)c2ccccc2c1=O | 9.55%
32 | COc1ccc(N2CCN(CCCNC(=O)C(=O)c3c(C)n(C)c4ccccc34)CC2)cc1 | -9.85%
33 | Fc1ccccc1CNc1ccc(Cl)c(Cl)c1 | 11.7%
34 | O=C1N/C(=N/N=C/c2ccc(O)cc2)SC1Cc1ccccc1 (centres unmarked) | -0.776%
35 | Cc1ccc(S(=O)(=O)CC(=O)c2ccc(C(C)(C)C)cc2)cc1 | 2.43%
36 | CN1CCN(CC(=O)Nc2c(C(=O)C3CC3)oc3ccccc23)CC1 | -16.9%
37 | CC1CCCN(CC(O)COc2ccc(-c3ccccc3)cc2)C1 (centres unmarked) | -57.8%
38 | Cc1cccc(C2c3[nH]c4ccccc4c3CCN2C(=O)c2cc(CC(C)C)nc(C)n2)n1 (centres unmarked) | 14%
39 | CCOC(=O)C1CCN(C/C=C/c2ccccc2[N+](=O)[O-])CC1 | -57%
40 | CN(C)CCCN(C(=O)C1COc2ccccc2O1)c1nc2cc3c(cc2s1)OCO3.Cl (centres unmarked) | -21.3%
41 | CC(C)C(=O)C1=Cc2cc([N+](=O)[O-])ccc2OC1N1CCOCC1 (centres unmarked) | 9.39%
42 | O=C(O)CCc1ccc(-c2ccccc2)n1-c1cccc(C(=O)O)c1 | 15.2%
43 | N#CC1=C(N)Oc2nc[nH]c(=O)c2C1c1cccs1 (centres unmarked) | 17.3%
44 | O=C(Nc1ccnn1C1CCN(C/C=C/c2ccccc2)CC1)C1CCCC1 | -78.4%
45 | O=C(NNC(=O)C1CCCO1)c1ccc(Br)cc1 (centres unmarked) | 8.75%
46 | O=C(N/C(=C/c1ccc([N+](=O)[O-])cc1)C(=O)N1CCOCC1)c1ccco1 | -34.6%
47 | CCOCCCn1c(=NC(=O)c2ccco2)c(C(=O)OCC)cc2c(=O)n3cccc(C)c3nc21 | -73.9%
48 | COc1ccc(CN2CCN(c3ccccc3OC)CC2)c(OC)c1.O=C(O)C(=O)O | -47.7%
49 | COc1ccc(C2C(C(=O)N3CCN(c4ccccn4)CC3)CCC(=O)N2c2ccc(OC)cc2)cc1 (centres unmarked) | -0.548%
50 | CCCc1cc(=O)n2[nH]c(NCc3c(F)cccc3Cl)nc2n1 | 12.7%
51 | Cc1cc(C(=O)NC2CC(C)(C)Cc3c2cnn3-c2ccc(F)cc2)nn1C (centres unmarked) | 5.91%
52 | CC(C)C(=O)N1CCN(c2ccccc2NC(=O)Cc2ccc(Cl)cc2)CC1 | -38.9%
53 | CCCCCCCN1CCC(=O)N([C@H](CO)c2ccccc2)CC1 | -25.8%
